Source: PubChem
In the library only some 19% were active in any assay of this set; here they are far more common.
HT1080-NT tox: kills 2HG-producing HT-1080-NT fibrosarcoma cells. HT-1080-NT fibrosarcoma viability, CellTiter-Glo ATP luminescence, 48 h. Potency, µM (top dose mostly 46.1 µM), for the others: at the top dose activity, negative = less viability, actives largely listed as cytotoxic. 360,000 compounds, 1.6% hits. AID 686970;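 also: NT is the 2HG producing partner of a matched IDH1 knockdown line; potency is read from the fitted curve at half-maximal effect; 0% = DMSO-treated cells and -100% = media-only wells without cells; nearly all actives have a fitted effect of over 55% in size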
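Luminescent CellTiter-Glo readout after 48 hours of compound exposure at 37 degrees C defined viability of HT-1080-NT cells. Activity was normalized to DMSO wells and cell-free media wells; concentration-response curves were fitted and assigned curve classes.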
DT40 TDP1 no CPT: qHTS for Inhibitors of human tyrosyl-DNA phosphodiesterase 1 (TDP1): qHTS in cells in absence of CPT; DT40 Tdp1-/- hTDP1 cells, no CPT, ATP luminescence, 48 h; Potency, µM (series often up to 46.2 µM), inactives show top-dose activity change, negative = growth inhibition, usual class: inhibitors; 420,000 compounds, 15% hits; AID 686978, 2013; also: potency is read from the fitted curve at half-maximal effect; nearly all actives have a fitted effect of over 55% in size
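No-CPT arm: Tdp1-/-;hTDP1 DT40 cells (400/well) plus compounds, incubated ≥48 hr at 37 °C. Readout CellTiter-Glo luminescence.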
HT1080 IDH1KD tx: kills HT-1080 cells with IDH1 knockdown. HT-1080 IDH1 knockdown viability, ATP luminescence, 48 h. Potency, µM (highest dose often 46.1 µM), without a hit: top-dose activity, negative = toxicity, usual class: cytotoxic. 360,000 compounds, 2% hits;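 also: potency is read from the fitted curve at half-maximal effect; 0% = DMSO wells and -100% = cell-free medium wells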
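HT-1080-IDH1KD cells (IDH1 knocked down), 750/well in RPMI with 5% FBS, treated with compound 48 h at 37 degrees C. Viability by CellTiter-Glo luminescence, normalised to DMSO and no-cell wells; concentration-response curves classed.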
IL1B secr inh: inhibitors of inflammasome signaling (IL-1 beta secretion). THP-1 LPS/ATP IL-1B secretion, AlphaLISA, 16 h; hits give low values. activity change, % at 57.5 µM. AID 743279. 360,000 compounds, 4.7% hits; in the data active = activity change below about -50%; inconclusive = mostly about -30% to -49%
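THP-1 cells pretreated 1 hr with compounds (up to 57.5 uM final), then stimulated with LPS (250 ng/mL final) plus ATP (1.25 mM final); secreted IL-1B measured by AlphaLISA after 16 hr, decreased signal indicating inhibition.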
DT40 TDP1 CPT: growth inhibition of DT40 Tdp1-/-;hTDP1 cells with camptothecin (screen for TDP1 inhibitors); Potency, µM (top dose mostly 46.2 µM), inactives show top-dose activity change, negative = growth inhibition, actives largely listed as inhibitors; 420,000 compounds, 12% hits; chicken DT40 Tdp1-/-;hTDP1 cells + 20 nM CPT, ATP luminescence, 48 h; also: potency is read from the fitted curve at half-maximal effect; nearly all actives have a fitted effect of over 55% in size
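Chicken DT40 Tdp1-/- cells stably complemented with human TDP1 were seeded at 400 cells/well in medium containing 20 nM camptothecin, exposed to pin-transferred compounds, and grown at 37 °C for at least 48 hr. Viability was read as ATP luminescence.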
Starred values were filed as active, the others as inactive; ? = inconclusive; . = no result given; [ ] = remark or other dose. Unless noted, calls follow the shape of the dose curve; as a rule, active = well fitted curve in the direction sought with a large enough effect; inconclusive = small, poorly fitted or top-dose-only effect, or another doubt; inactive = no such curve, though single readings can be large; an effect the other way counts as inactive or inconclusive. Unless noted, % is scaled to controls: 0 for no effect and ±100 for the full control effect.

SMILES	HT1080-NT tox	DT40 TDP1 no CPT	HT1080 IDH1KD tx	IL1B secr inh	DT40 TDP1 CPT
O=C(NCCS(=O)(=O)N1CCN(c2ccccc2F)CC1)c1ccc(Cl)cc1	0%	-21%	2%	-1	-2%
COc1ccc(N2CCN(C(=O)CSc3nnc(-c4cccnc4)n3-c3ccc(F)cc3)CC2)cc1	-4%	21µM*	11%	-18	?
O=C(Cc1ccc(Cl)cc1)Nc1cccc(-c2nnc(-c3ccco3)o2)c1	?	?	?	29	?
CCOCCCNC(=O)NC(=O)CN1CCN(S(=O)(=O)c2ccc3c(c2)OCCO3)CC1	-1%	-29%	6%	1	-1%
COc1ccc(OC2C(=O)N(c3cc(C)ccc3C)C2c2ccc(OC)c(OC)c2)cc1 (stereo unspecified)	-2%	?	1%	0	?
Cc1ccc(C(=O)NCC(c2ccc3c(c2)OCO3)N2CCOCC2)cc1C (stereo unspecified)	.	10µM*	.	.	21µM*
CCC/C(O)=C1\C(=O)CC(c2ccccc2)CC1=NCCc1c(C)[nH]c2ccccc12 (stereo unspecified)	8%	?	-8%	?	?
O=C(Nc1ccc(-c2nc3ccccc3o2)cc1)c1cc(-n2cnnc2)ccc1Cl	-13%	?	-2%	?	18µM*
COc1ccc(C(=O)c2[nH]c(N)c(C(=O)NCCc3c[nH]c4ccccc34)c2-c2ccc(Cl)cc2)cc1	?	?	?	?	18µM*
CCOP(=O)(c1ccccc1)c1nc(-c2ccccc2Cl)oc1N1CCCCC1 (stereo unspecified)	?	?	?	-67*	?
CC(=O)c1ccc(N2C(=O)N(Cc3ccccc3C#N)c3ccccc3S2(=O)=O)cc1	.	?	.	.	16µM*
C#CCN(C[C@@H]1[C@@H](OC(=O)NCc2ccco2)[C@@H](OC(=O)NCc2ccco2)Cn2c(=O)ccc(=O)n21)S(=O)(=O)c1ccc(C)cc1	15µM*	4.6µM*	?	-109*	4.6µM*
COC(=O)/N=C/c1c(NCc2ccccc2)nc2c(C)cccn2c1=O	1%	?	-10%	56	-27%
O=C(NNC(=O)c1ccccc1-n1cccc1)c1ccc(Cl)cc1	12%	-11%	8%	10	5%
Cc1cccc(Cn2nnc3c(=O)[nH]c(C4CCCN(C(=O)c5ccccc5Cl)C4)nc32)c1 (stereo unspecified)	.	?	.	.	26µM*
N#C/C(=C\c1cccs1)C(=O)Nc1nccs1	10%	2.9µM*	0%	2	?
N#C/C(=C(/O)COC(=O)CSc1ccc(Cl)cc1)c1nc2ccccc2[nH]1	-3%	5.2µM*	-3%	-102*	18µM*
CC(C)C(=O)N1CCN(c2ccccc2NC(=S)NC(=O)Cc2ccccc2)CC1	7%	?	11%	-11	?
NC(=S)NN=C1c2ccccc2-c2c(F)c(F)c(F)c(F)c21	-17%	12µM*	?	-111*	7.3µM*
Cc1cc2occ(CC(=O)N(C)CC(=O)Nc3ccccc3C(F)(F)F)c2cc1C	2%	-16%	5%	-23	?
Cc1ccc(CN2C(=O)CCC2C(=O)N2CCN(c3ccc(F)cc3)CC2)cc1 (stereo unspecified)	5%	-12%	2%	0	-19%
Cc1cc2n(n1)C(c1c[nH]c3ccccc13)Nc1ccccc1-2 (stereo unspecified)	-6%	?	-15%	7	16%
O=C(C1CC(=O)N(c2ccc3c(c2)OCCO3)C1)N1CCN(c2ccccc2O)CC1 (stereo unspecified)	-4%	?	-1%	-9	21µM*
Cn1c(=O)c2c(ncn2CC(=O)OCCCC(=O)c2ccc(Br)cc2)n(C)c1=O	-5%	6.5µM*	-8%	32	18µM*
CC1NC(=O)NC1CCCCCC(=O)Nc1ccc(F)cc1 (stereo unspecified)	13%	-1%	12%	-97*	-20%
SMILES	HT1080-NT tox	DT40 TDP1 no CPT	HT1080 IDH1KD tx	IL1B secr inh	DT40 TDP1 CPT
COc1ccc(CN2Cc3ccccc3OC(c3ccccc3OC)C2)c(O)c1 (stereo unspecified)	.	?	.	.	-1%[9.04 µM]
Cc1cccc(-n2[nH]c3c4c(ccc3c2=O)C(=O)c2ccccc2C4=O)c1	-2%	?	-2%	-27	21µM*
O=C(c1cc(Br)c(Br)s1)N1CCc2ccccc2C1	0%	?	-2%	-27	?
Cc1cc(Nc2cccc(Cl)c2)nc2ccc(NC(=O)c3cccc(N(C)C)c3)cc12	.	7.3µM*	.	.	13µM*
O=C(CN1C(=O)NC(c2ccc(F)cc2)C1=O)Nc1ccc2c(c1)OCCO2 (stereo unspecified)	-3%	-13%	-3%	-21	-4%
Cc1cccc(NC(=O)c2nc[nH]c2C(=O)N[C@@H](C)C(=O)OC(C)(C)C)c1	-11%	?	-21%	-67*	18µM*
COc1ccc2c(c1)[C@H]1[C@H](CO2)[C@H](c2ccccc2)[C@]2(C)C(=O)N(Cc3ccc(C)cc3)CC(=O)N12	?	?	-17%	-56*	15µM*
COC(=O)c1ccc(NC(=O)CS(=O)(=O)c2ccccc2)cc1	9%	-22%	3%	-14	-2%
CC(C)(C)NC(=O)C1CCCN(S(=O)(=O)c2cccc3cccnc23)C1 (stereo unspecified)	-3%	-27%	0%	36	?
O=C(Nc1cc(-c2nc3ccccc3o2)ccc1Cl)c1cccc2c(Cl)cccc12	.	-22%	.	.	?
O=C(NC1CCCCC1)c1cc(Cl)nc2ccccc12	-2%	-19%	0%	21	-7%
CCCOc1ccc(F)cc1-c1cc(C(=O)NCc2ccccc2)[nH]n1	-4%	?	-2%	?	?
CCn1c2ccccc2c2cc(CNCCCN3CCOCC3)ccc21	?	16µM*	21µM*	-14	21µM*
COCCCNC(=O)c1ccc(CN2CCc3ccccc3C2)cc1	9%	?	0%	21	-21%
O=C(COCc1cc(-c2ccc(F)cc2)on1)Nc1cc(F)ccc1F	.	-30%	.	.	-28%
COC(=O)CCNCCSc1nnc(-c2ccco2)n1Cc1ccccc1	23%	8.2µM*	1%	0	12µM*
Cc1cc(Cl)ccc1OCC(=O)OCC(=O)c1c(N)n(C)c(=O)n(C)c1=O	-1%[9.24 µM]	17%	0%	3	4%
CC1CCN(CC(O)COCCOc2ccc(Br)cc2)CC1 (stereo unspecified)	-4%	?	-4%	-8	-20%
C#CCN(C[C@@H]1[C@@H](OC(=O)NCc2ccccc2)[C@@H](OC(=O)NCc2ccccc2)Cn2c(=O)n(CCCCCC)c(=O)n21)S(=O)(=O)c1ccc(C)cc1	-7%	?	0%	-5	?
Clc1ccc(-c2nnnn2-c2ccc(Cl)cc2)cc1	?	-24%	-7%	9	-9%
COc1ccc(CCN(C(=O)c2cccc(F)c2)C2CC(=O)N(c3ccc(OC)cc3)C2=O)cc1 (stereo unspecified)	3%	?	11%	-5	-17%
